In the antibiotic and cytotoxicity screens of Wong et al. (2023) one finds cytotoxicity call data, which are given here for 18 compounds.

Structures are written as SMILES. Hit rate of the full screen: of about 39,000 compounds, about 3,300 (8.5%) were called active. The sample as a whole holds a higher share of actives than the screen did.

The test system of the experiment is HepG2. As to the kind of experiment: cytotoxicity call (relative viability < 0.9). The note with it: 10 µM.
Turning to `C[C@@H]1CN([C@H](C)CO)C(=O)c2cccc(NC(=O)Nc3cccc4ccccc34)c2O[C@@H]1CN(C)S(=O)(=O)c1ccccc1`, the cytotoxicity call is “inactive”.
In the case of `C[C@@H]1CCCCO[C@@H](CN(C)S(=O)(=O)c2ccc(Cl)cc2)[C@@H](C)CN([C@H](C)CO)C(=O)c2cc(NC(=O)NC3CCCCC3)ccc2O1`, the cytotoxicity call was “inactive”.
`C[C@@H]1CCCCO[C@@H](CN(C)S(=O)(=O)c2ccc(Cl)cc2)[C@H](C)CN([C@H](C)CO)C(=O)c2cc(NC(=O)c3ccccc3)ccc2O1`: the cytotoxicity call is “inactive”.
The value for `C[C@@H]1CN([C@H](C)CO)S(=O)(=O)c2ccc(C#C[C@@H](C)O)cc2O[C@H]1CN(C)C(=O)C1CCCCC1` was “inactive”; that for `C[C@@H]1CN([C@H](C)CO)C(=O)c2cc(NC(=O)Nc3ccc(C(F)(F)F)cc3)ccc2O[C@@H]1CN(C)Cc1ccc(C(=O)O)cc1` was “inactive”.
As to `C[C@@H]1CN([C@@H](C)CO)C(=O)c2cccc(NC(=O)CCCCCC(=O)Nc3ccccc3N)c2O[C@H]1CN(C)C(=O)Nc1ccc(C(F)(F)F)cc1`, the cytotoxicity call was “inactive”.
To `C[C@H](CO)N1C[C@H](C)[C@@H](CN(C)C(=O)Nc2ccc(F)cc2)Oc2c(NC(=O)Nc3cccc4ccccc34)cccc2C1=O` belongs “inactive”; to `C[C@@H]1CN([C@H](C)CO)C(=O)Cc2cc(NS(C)(=O)=O)ccc2O[C@@H]1CN(C)S(C)(=O)=O`, “inactive”; to `C=CC[C@H](CC(=O)N(CCO)Cc1ccccc1)C(=O)NC[C@H](OC(=O)[C@@H](CC=C)Cc1ccc(F)cc1)c1ccccc1`, “inactive”.
`C[C@H]1CN([C@@H](C)CO)S(=O)(=O)c2ccc(C#CC3(O)CCCC3)cc2O[C@@H]1CN(C)C(=O)Cc1ccccc1`: the cytotoxicity call is “inactive”.
To `C[C@H]1CN([C@@H](C)CO)C(=O)Cc2cc(NS(=O)(=O)c3ccc(F)cc3)ccc2O[C@@H]1CN(C)Cc1ccc(Cl)c(Cl)c1` belongs “active”; to `C[C@@H]1CCCCO[C@H](CN(C)C(=O)Nc2ccc(F)cc2)[C@@H](C)CN([C@H](C)CO)C(=O)c2cc(NS(=O)(=O)c3cccs3)ccc2O1`, “inactive”; to `CN(C)C(=O)Cn1c(=O)oc2ccccc21`, “inactive”.
In the case of `C[C@@H]1CN([C@@H](C)CO)C(=O)c2cccc(NS(=O)(=O)c3cn(C)cn3)c2O[C@@H]1CN(C)Cc1ccncc1`, the cytotoxicity call was “inactive”.
For the compound `C[C@H](CO)N1C[C@H](C)[C@H](CN(C)CC2CCCCC2)OCCCC[C@H](C)Oc2ccc(NC(=O)Nc3ccc(F)cc3)cc2C1=O`, the cytotoxicity call was “active”.
The value for `C[C@H]1CN([C@@H](C)CO)C(=O)Cc2cc(NS(=O)(=O)c3cccs3)ccc2O[C@H]1CN(C)Cc1ccc(Oc2ccccc2)cc1` was “inactive”; that for `COS(=O)(=O)[O-].COc1cc(N)cn[n+]1-c1ccccc1` was “active”.
Turning to `COc1ccc(S(=O)(=O)N(C)C[C@H]2Oc3ccc(NS(=O)(=O)c4ccc(F)cc4)cc3CC(=O)N([C@@H](C)CO)C[C@H]2C)cc1`, the cytotoxicity call is “inactive”.
